Growth data for 38 molecules are collected here from PubChem BioAssay (NCI).

Structures are written as SMILES. About 83,000 compounds went through this panel and 20% of them were active in at least one assay; those are over-represented in the sample as a whole.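 96-well plates, one dose, 48 hours. Percent growth reported; active if below 10.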 Unmarked numbers belong to inactive results. Activity calls are given as the source filed them.

In the first experiment the test system is NCI-H522 lung. As to the kind of experiment: NCI-60 one-dose screen, 48 h (100 = growth as untreated, 0 = no growth, -100 = all killed). The note with it: 10 µM unless noted.
As for `O=c1c2cccc3c(Nc4ccccn4)ccc(c32)c2nc3ccccc3n12`, the growth was 56.6%.

In the case of `CN(C)c1ccc(/C=C\C2=[N+](C)c3ccccc3C2(C)C)cc1`, the growth is -23.7% (active).

Consider `Cn1cc(-c2nc(-c3c[nH]c4ccccc34)cs2)c2cccnc21`, for which the growth is -3.47% (active).

Consider `CCOC(=O)CC(=O)c1c(C)cc(C)cc1C`, for which the growth was 62.5%.

On to `CC(C)c1c(C(=O)Nc2ccccc2)c(-c2ccccc2)c(-c2ccc(F)cc2)n1CC[C@@H]1CC=CC(=O)O1`, for which the growth was -33.4% (active).

`CCN(CC)Cc1cc(Nc2c3ccc(Cl)cc3nc3c(C)cccc23)ccc1O`: the growth was -77.2% (active).

Consider `O=[N+]([O-])c1cccc(C2CC(c3ccccc3)=Nc3ccccc3S2)c1` (stereo unspecified), for which the growth was 76.7%.

As to `C=C1C(=O)O[C@H]2[C@H]1CC/C(Cn1cc(Cn3ccc4ccccc43)nn1)=C\CC[C@@]1(C)O[C@@H]21`, the growth was -60.6% (active).

Consider `C=C1CCC2C3(C)COC(c4ccccc4Br)OC3CCC2(C)C1C/C=C1/C(=O)OCC1OC(C)=O` (stereo unspecified), for which the growth was -52.7% (active).

In the case of `N=S(=O)(NC(=O)c1ccc(Cl)cc1Cl)c1ccc(Br)s1` (stereo unspecified), the growth was 103%.

Consider `CS(=O)CCCCCN=C=S` (stereo unspecified), for which the growth was -25.4% (active).

Turning to `CC1CN(C(C)C)C(=S)N(c2ccccc2)C1=O` (stereo unspecified), the growth is 87%.

`CC/C=C\C[C@H](O)C/C=C1/C(=O)C=C[C@@H]1C/C=C\CCCC(N)=O`: the growth is -19.3% (active).

In the case of `CCOC(=O)c1ccc2c(c1)nc(/C=C/c1ccc(Cl)cc1)n2-c1cc(C(C)(C)C)[nH]n1`, the growth was 52.2%.

Turning to `COC1/C=C\OC2(C)Oc3c(C)c(O)c4c(O)c(c(CN(C)CCO)c(O)c4c3C2=O)NC(=O)/C(C)=C\C=C/C(C)C(O)C(C)C(O)C(C)C(OC(C)=O)C1C` (stereo unspecified), the growth was 87.8%.

Take `C(=N\Nc1ccccn1)/c1ccccn1`: the growth is -9.71% (active).

Take `O=C1C=CC(=O)N1c1ccc(Cc2ccc(N3C(=O)C=CC3=O)cc2)cc1`: the growth was 94.5%.

On to `COc1cc(NC(N)=NCC(C)(C)COc2ccc(C(F)(F)F)cc2)cnc1C#N`, for which the growth was 57.6%.

As for `CCOC(=O)C(Cc1cc(I)c(O)c(I)c1)NC(=O)c1ccccc1` (stereo unspecified), the growth is 87.5%.

Turning to `CCn1cc2c(cc1=O)-c1nc3ccccc3c3ccnc(c13)C2=O`, the growth is 39%.

Turning to `Nc1c(C(=O)Nc2ccccc2)sc2nc3c(cc12)CN(CCc1ccccc1)CC3`, the growth was 86.1%.

As for `COc1ccc2nc3cc(Cl)ccc3c(NCCNCC(O)CO)c2c1` (stereo unspecified), the growth was 3.19% (active).

In the case of `COc1ccc(C2c3ccc4ccccc4c3Oc3ncnc(N)c32)cc1` (stereo unspecified), the growth is 46.2%.

Regarding `CCCCCCCCCCCCCCCC[N+]1(CC)CCCC1`, the growth is -73.7% (active).

For `O=C1O[C@H]([C@H](O)CO)C(O)=C1O`, the growth was 88.4%.

As for `Cc1cc2c(cc1C)NC1=C(N2)OC(c2c3ccccc3cc3ccccc23)C1=O` (stereo unspecified), the growth was -5.18% (active).

As to `O=C(CN1CCN(c2cc3c(cc2F)c(=O)c(C(=O)O)cn3C2CC2)CC1)Nc1cc(=O)[nH]c(=O)[nH]1`, the growth was 92.8%.

Turning to `NC(N)=Nc1ccc(S(=O)(=O)O)cc1`, the growth is 79.3%.

Consider `COc1cc(C#N)cc(OC)c1OCCN(CCOc1c(OC)cc(C#N)cc1OC)S(=O)(=O)c1ccc(C)cc1`, for which the growth was 95.1%.

On to `C[C@@H]1CC[C@@H]2[C@@H]1[C@H](OC(=O)/C=C/c1ccccc1)[C@]1(C3CCCCC3)C[C@@H](OC(=O)CO)[C@@]2(C)O1`, for which the growth was 65.9%.

On to `O=S(=O)(Nc1ccc(Cl)cc1Cl)c1ccc(-c2cnc(C3CC3)o2)cc1`, for which the growth was -1.33% (active).

As for `O=[N+]([O-])c1cccc(-c2nc3sccn3c2-c2ccnc(NCCNS(=O)(=O)c3ccc(C(F)(F)F)cc3)n2)c1`, the growth was 34.3%.

For the molecule `CC[C@@H](C)OC(=O)c1nn(C(C)=O)c2ccccc12`, the growth is 87.1%.

For the molecule `CCN(CC)CC(O)CNc1c2ccc([N+](=O)[O-])cc2nc2cc(OC)c(OC)cc12` (stereo unspecified), the growth was -65.6% (active).

Consider `CN1/C(=C\C=C\C2=[N+](C)c3ccccc3C2(C)C)C(C)(C)c2ccccc21`, for which the growth is -41.7% (active).

For `COc1ccc(-c2nn(-c3ccccc3)cc2/C=C2\SC(=O)NC2=O)cc1`, the growth is 81.6%.

`O=C(O)c1ccc2c(c1Sc1ccccc1)C(=O)c1ccccc1C2=O`: the growth is 120%.

Turning to `CCOC(=O)C12CCCC1=CC(=O)CC2` (stereo unspecified), the growth was 105%.

The subject of a further experiment is A549/ATCC NSCLC. Described as above. The note with it: 10 µM unless noted.
Consider `O=c1c2cccc3c(Nc4ccccn4)ccc(c32)c2nc3ccccc3n12`, for which the growth is 70.9%.

Regarding `CN(C)c1ccc(/C=C\C2=[N+](C)c3ccccc3C2(C)C)cc1`, the growth was 2.47% (active).

Consider `Cn1cc(-c2nc(-c3c[nH]c4ccccc34)cs2)c2cccnc21`, for which the growth is 34.2%.

With `CCOC(=O)CC(=O)c1c(C)cc(C)cc1C`, the growth is 107%.

As for `CC(C)c1c(C(=O)Nc2ccccc2)c(-c2ccccc2)c(-c2ccc(F)cc2)n1CC[C@@H]1CC=CC(=O)O1`, the growth is -9.24% (active).

In the case of `CCN(CC)Cc1cc(Nc2c3ccc(Cl)cc3nc3c(C)cccc23)ccc1O`, the growth was -15.5% (active).

Consider `O=[N+]([O-])c1cccc(C2CC(c3ccccc3)=Nc3ccccc3S2)c1` (stereo unspecified), for which the growth is 88.6%.

Take `C=C1C(=O)O[C@H]2[C@H]1CC/C(Cn1cc(Cn3ccc4ccccc43)nn1)=C\CC[C@@]1(C)O[C@@H]21`: the growth was 62%.

Take `C=C1CCC2C3(C)COC(c4ccccc4Br)OC3CCC2(C)C1C/C=C1/C(=O)OCC1OC(C)=O` (stereo unspecified): the growth was 22.7%.

With `N=S(=O)(NC(=O)c1ccc(Cl)cc1Cl)c1ccc(Br)s1` (stereo unspecified), the growth is 80.7%.

In the case of `CS(=O)CCCCCN=C=S` (stereo unspecified), the growth was -0.774% (active).

Take `CC1CN(C(C)C)C(=S)N(c2ccccc2)C1=O` (stereo unspecified): the growth is 101%.

Turning to `CC/C=C\C[C@H](O)C/C=C1/C(=O)C=C[C@@H]1C/C=C\CCCC(N)=O`, the growth is -23.5% (active).

Take `CCOC(=O)c1ccc2c(c1)nc(/C=C/c1ccc(Cl)cc1)n2-c1cc(C(C)(C)C)[nH]n1`: the growth was 32.8%.

Regarding `COC1/C=C\OC2(C)Oc3c(C)c(O)c4c(O)c(c(CN(C)CCO)c(O)c4c3C2=O)NC(=O)/C(C)=C\C=C/C(C)C(O)C(C)C(O)C(C)C(OC(C)=O)C1C` (stereo unspecified), the growth was 116%.

In the case of `C(=N\Nc1ccccn1)/c1ccccn1`, the growth was 12.2%.

In the case of `O=C1C=CC(=O)N1c1ccc(Cc2ccc(N3C(=O)C=CC3=O)cc2)cc1`, the growth was 111%.

For the molecule `COc1cc(NC(N)=NCC(C)(C)COc2ccc(C(F)(F)F)cc2)cnc1C#N`, the growth was 72.5%.

For the molecule `CCOC(=O)C(Cc1cc(I)c(O)c(I)c1)NC(=O)c1ccccc1` (stereo unspecified), the growth is 83.8%.

`CCn1cc2c(cc1=O)-c1nc3ccccc3c3ccnc(c13)C2=O`: the growth is 29%.

As for `Nc1c(C(=O)Nc2ccccc2)sc2nc3c(cc12)CN(CCc1ccccc1)CC3`, the growth is 107%.

Take `COc1ccc2nc3cc(Cl)ccc3c(NCCNCC(O)CO)c2c1` (stereo unspecified): the growth was 14.6%.

On to `COc1ccc(C2c3ccc4ccccc4c3Oc3ncnc(N)c32)cc1` (stereo unspecified), for which the growth was 97.3%.

For the molecule `CCCCCCCCCCCCCCCC[N+]1(CC)CCCC1`, the growth was -63.1% (active).

As for `O=C1O[C@H]([C@H](O)CO)C(O)=C1O`, the growth is 104%.

On to `Cc1cc2c(cc1C)NC1=C(N2)OC(c2c3ccccc3cc3ccccc23)C1=O` (stereo unspecified), for which the growth was 26.7%.

Turning to `O=C(CN1CCN(c2cc3c(cc2F)c(=O)c(C(=O)O)cn3C2CC2)CC1)Nc1cc(=O)[nH]c(=O)[nH]1`, the growth is 103%.

In the case of `NC(N)=Nc1ccc(S(=O)(=O)O)cc1`, the growth is 106%.

For `COc1cc(C#N)cc(OC)c1OCCN(CCOc1c(OC)cc(C#N)cc1OC)S(=O)(=O)c1ccc(C)cc1`, the growth was 100%.

For `C[C@@H]1CC[C@@H]2[C@@H]1[C@H](OC(=O)/C=C/c1ccccc1)[C@]1(C3CCCCC3)C[C@@H](OC(=O)CO)[C@@]2(C)O1`, the growth was 53.1%.

Regarding `O=S(=O)(Nc1ccc(Cl)cc1Cl)c1ccc(-c2cnc(C3CC3)o2)cc1`, the growth was 26.5%.

`O=[N+]([O-])c1cccc(-c2nc3sccn3c2-c2ccnc(NCCNS(=O)(=O)c3ccc(C(F)(F)F)cc3)n2)c1`: the growth was 31.9%.

For the molecule `CC[C@@H](C)OC(=O)c1nn(C(C)=O)c2ccccc12`, the growth was 90%.

Take `CCN(CC)CC(O)CNc1c2ccc([N+](=O)[O-])cc2nc2cc(OC)c(OC)cc12` (stereo unspecified): the growth is -22% (active).

For `CN1/C(=C\C=C\C2=[N+](C)c3ccccc3C2(C)C)C(C)(C)c2ccccc21`, the growth is 6.73% (active).

Consider `COc1ccc(-c2nn(-c3ccccc3)cc2/C=C2\SC(=O)NC2=O)cc1`, for which the growth was 105%.

For `O=C(O)c1ccc2c(c1Sc1ccccc1)C(=O)c1ccccc1C2=O`, the growth is 96.8%.

On to `CCOC(=O)C12CCCC1=CC(=O)CC2` (stereo unspecified), for which the growth was 91.6%.
